Calls of active or inactive are those of the source. Calls come from the whole dose curve.

The experiment is described as follows: qHTS Assay for Inhibitors of Influenza NS1 Protein Function: Viral Replication TCID50 SAR for Probe. Particulars: Influenza virus replication in cells, TCID50 titer reduction. The source says:
Influenza is a world-wide public health problem and emerging forms of the virus have the potential to cause a pandemic of equal or greater magnitude to the outbreaks recorded in 1918, 1957 or 1968. Vaccine development is proceeding and there also exist two classes of anti-influenza compounds. However these therapeutic modalities are neither fully effective nor widely enough available to fulfill global needs. In addition their potential usefulness against newly emergent strains is not known. Efforts are needed to develop novel agents against influenza virus, including broad-spectrum agents. Identification of small molecules that inhibit NS1 function either directly or by interfering with specific cellular pathways may be a key to increasing our defense against the virus.
We have miniaturized and optimized a cell based assay in which NS1 from influenza A is expressed in the budding yeast S. cerevisiae. NS1 is a multi-functional protein that counters the host innate immune response and facilitates viral versus cellular gene expression. Expression of NS1 causes a pronounced slow growth phenotype in yeast due to its intrinsic molecular activities. Small molecules that suppress the slow growth phenotype can be identified by a straightforward growth recovery assay using optical density (OD) as the measurement. The same yeast strain not expressing NS1 was used as positive control in the yeast growth recovery assay.
Hits resulting from this primary screen and other follow-up screens, were tested in two concentrations in this viral replication assay.
NIH Chemical Genomics Center [NCGC]
NIH Molecular Libraries Probe Centers Network [MLPCN]
Assay Submitter (PI): Daniel Engel, University of Virgina
Cell monolayers were infected at an m.o.i. of 0.1 for 48 h in the presence or absence of the compound, which was added at the beginning of infection. Virus titres were determined by TCID50 analysis (Reed, L. J. & Muench, H. (1938). A simple method of estimating fifty per cent endpoints. Am J Epidemiol 27, 493-497).
For orientation: Quantitative high-throughput screening tests each substance at several concentrations.
For `COc1cc(-c2ccnc3c2c(C)nn3-c2ccc(C(F)(F)F)cc2)ccc1O`, the Potency was 155 nM (active).
For `COc1cc(-c2c(C#N)c(N)nc3c2c(C)nn3-c2ccc(F)cc2)ccc1O` the value was 101 nM (active); for `Cc1nn(-c2ccc(Cl)cc2)c2nc(N)c(C#N)c(-c3ccc(O)c(O)c3)c12`, 279 nM (active); for `Cc1ccc(-n2nc(C)c3c(-c4ccc(O)c(O)c4)c(C#N)c(N)nc32)cc1C`, 234 nM (active).
The same measure for `COc1cc(-c2ccnc3c2c(C)nn3-c2cccc(C(F)(F)F)c2)ccc1O`: 82.7 nM (active).

The values are drawn from PubChem BioAssay AID602450 (National Center for Advancing Translational Sciences (NCATS), 2012).
